Reference: the supplement of paper PMC10849652
Targets with a hit are over-represented here; the source holds about 8,800 in all. About 0.5% of all pairs of compound and target were hits.

Columns and labels:
Experiment in all cases: log2 fold change, soluble protein after heating vs DMSO (PISA); higher = thermal stabilisation; K562 lysate, 10 uM; active = over 0.2 and 3.5 SD of the protein, either way, in both replicates (recomputed)
nilotinib = compound: Cc1cn(-c2cc(NC(=O)c3ccc(C)c(Nc4nccc(-c5cccnc5)n4)c3)cc(C(F)(F)F)c2)cn1 [nilotinib]
Outline: (§1)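 Soluble protein was defined as the supernatant remaining after 21,000xg for 90 min, following pooling of heated aliquots and adjustment to 0.5% NP-40 at 4°C. Before that, crude K562 extract at 1 mg/mL protein in PBS pH 7.4 with 1 mM MgCl2 was treated with 10 μM compound for 30 min and heated for 3 min across 48°C-58°C. Quantification used TMTpro 16plex LC-MS/MS with channel sums equalised, and values are log-two fold changes in thermal stability relative to solvent controls from duplicates.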

[1] = compound: Cc1nc(Nc2n[nH]c3c2CN(C(=O)N[C@H](CN(C)C)c2ccccc2)C3(C)C)c2sccc2n1
Outline: as §1

dasatinib = compound: Cc1nc(Nc2ncc(C(=O)Nc3c(C)cccc3Cl)s2)cc(N2CCN(CCO)CC2)n1 [dasatinib]
Outline: as §1

[2] = compound: Cc1ncc(-c2ccnc(Nc3ccc(S(C)(=O)=O)cc3)n2)n1C(C)C
Outline: as §1

[3] = compound: Cn1cc(-c2ccc3c(c2)CCN3C(=O)Cc2cccc(C(F)(F)F)c2)c2c(N)ncnc21
Outline: as §1

quisinostat = compound: Cn1cc(CNCC2CCN(c3ncc(C(=O)NO)cn3)CC2)c2ccccc21 [quisinostat]
Outline: as §1

tipifarnib = compound: Cn1cncc1[C@@](N)(c1ccc(Cl)cc1)c1ccc2c(c1)c(-c1cccc(Cl)c1)cc(=O)n2C [tipifarnib]
Outline: as §1

[4] = compound: NC(=O)Nc1cc(-c2cccc(F)c2)sc1C(=O)N[C@H]1CCCNC1
Outline: as §1

[5] = compound: NC(=O)c1cnc(N[C@@H]2CCCC[C@@H]2N)nc1Nc1cccc(-n2nccn2)c1
Outline: as §1

[6] = compound: NCC(=O)Nc1ccc(-n2nc(C(F)(F)F)cc2-c2ccc3c(ccc4ccccc43)c2)cc1
Outline: as §1

[7] = compound: O=C1NC(=O)C(c2cnc3ccccn23)=C1c1cn2c3c(cc(F)cc13)CN(C(=O)N1CCCCC1)CC2
Outline: as §1

entospletinib = compound: c1cn2cc(-c3ccc4cn[nH]c4c3)nc(Nc3ccc(N4CCOCC4)cc3)c2n1 [entospletinib]
Outline: as §1

[8] = compound: NC1(c2ccc(-c3nc4ccn5c(=O)[nH]nc5c4cc3-c3ccccc3)cc2)CCC1
Outline: as §1

vorinostat = compound: O=C(CCCCCCC(=O)Nc1ccccc1)NO [vorinostat]
Outline: as §1

silmitasertib = compound: O=C(O)c1ccc2c(c1)nc(Nc1cccc(Cl)c1)c1ccncc12 [silmitasertib]
Outline: as §1

Measured: log2 fold change

SURF2 (UniProt Q15527)
inactive: nilotinib -0.192 | [1] -0.052 | dasatinib -0.045 | [2] 0.195 | [3] -0.031 | quisinostat -0.054 | tipifarnib 0.066 | [4] -0.036 | [5] 0.014 | [6] -0.01 | [7] 0.04 | entospletinib 0.049

TAOK2 (UniProt Q9UL54)
Chain of UniProt Q9UL54 (Q9UL54 whole entry, looked up): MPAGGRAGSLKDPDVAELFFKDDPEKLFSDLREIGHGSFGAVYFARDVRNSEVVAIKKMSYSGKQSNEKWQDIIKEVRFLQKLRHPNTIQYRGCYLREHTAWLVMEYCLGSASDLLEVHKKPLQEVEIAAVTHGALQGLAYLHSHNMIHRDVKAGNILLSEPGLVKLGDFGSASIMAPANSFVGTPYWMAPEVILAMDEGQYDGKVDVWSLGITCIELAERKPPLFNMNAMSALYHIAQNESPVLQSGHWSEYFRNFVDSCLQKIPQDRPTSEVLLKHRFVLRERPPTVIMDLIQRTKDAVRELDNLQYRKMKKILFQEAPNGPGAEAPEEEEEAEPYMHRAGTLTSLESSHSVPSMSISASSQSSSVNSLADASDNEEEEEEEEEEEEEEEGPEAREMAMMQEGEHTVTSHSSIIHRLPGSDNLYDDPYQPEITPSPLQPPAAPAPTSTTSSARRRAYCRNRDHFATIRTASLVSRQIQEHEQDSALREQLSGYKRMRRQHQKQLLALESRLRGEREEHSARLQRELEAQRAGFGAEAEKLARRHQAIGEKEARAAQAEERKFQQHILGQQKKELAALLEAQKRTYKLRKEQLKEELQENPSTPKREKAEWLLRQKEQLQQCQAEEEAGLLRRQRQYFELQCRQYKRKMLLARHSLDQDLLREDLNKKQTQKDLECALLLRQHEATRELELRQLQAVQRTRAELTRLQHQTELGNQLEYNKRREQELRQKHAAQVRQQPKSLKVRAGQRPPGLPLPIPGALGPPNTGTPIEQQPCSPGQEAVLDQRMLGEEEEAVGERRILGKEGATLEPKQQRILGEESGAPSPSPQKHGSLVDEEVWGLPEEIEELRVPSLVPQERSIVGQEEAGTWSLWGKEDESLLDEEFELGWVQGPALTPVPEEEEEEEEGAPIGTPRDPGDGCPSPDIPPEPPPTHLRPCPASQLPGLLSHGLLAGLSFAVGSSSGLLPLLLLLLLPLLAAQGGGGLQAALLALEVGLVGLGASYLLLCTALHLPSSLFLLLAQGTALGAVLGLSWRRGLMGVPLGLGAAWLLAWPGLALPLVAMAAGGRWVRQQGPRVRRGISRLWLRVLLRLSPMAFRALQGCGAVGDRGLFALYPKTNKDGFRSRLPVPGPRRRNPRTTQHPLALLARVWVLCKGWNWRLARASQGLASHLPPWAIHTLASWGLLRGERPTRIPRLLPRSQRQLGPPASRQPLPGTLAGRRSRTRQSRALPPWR
inactive: nilotinib 0.033 | [1] -0.069 | dasatinib -0.231 | [2] 0.012 | [3] 0.052 | tipifarnib 0.033 | [4] 0.022 | [5] -0.008 | [6] 0.015 | [7] -0.051 | entospletinib 0.01
active: quisinostat -0.516

SULT1A1 (UniProt P50225)
Chain of UniProt P50225 (P50225 whole entry, looked up): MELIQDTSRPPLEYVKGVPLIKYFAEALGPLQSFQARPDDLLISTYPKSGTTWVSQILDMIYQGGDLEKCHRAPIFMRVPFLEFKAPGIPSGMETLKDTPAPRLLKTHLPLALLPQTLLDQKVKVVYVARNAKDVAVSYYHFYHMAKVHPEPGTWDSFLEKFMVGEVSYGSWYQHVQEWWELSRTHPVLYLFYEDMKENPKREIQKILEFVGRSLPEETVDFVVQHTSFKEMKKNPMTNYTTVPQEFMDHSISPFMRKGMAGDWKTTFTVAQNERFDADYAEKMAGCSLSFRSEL
active: vorinostat -0.273
inactive: nilotinib 0.029 | [1] -0.074 | dasatinib 0.009 | [2] -0.028 | [3] -0.007 | quisinostat -0.006 | tipifarnib -0.043 | [4] 0.047 | [5] 0.007 | [8] -0.021 | [6] 0.077 | silmitasertib 0.036 | [7] -0.021 | entospletinib 0.071

SYF2 (UniProt O95926)
Chain of UniProt O95926 (O95926 whole entry, looked up): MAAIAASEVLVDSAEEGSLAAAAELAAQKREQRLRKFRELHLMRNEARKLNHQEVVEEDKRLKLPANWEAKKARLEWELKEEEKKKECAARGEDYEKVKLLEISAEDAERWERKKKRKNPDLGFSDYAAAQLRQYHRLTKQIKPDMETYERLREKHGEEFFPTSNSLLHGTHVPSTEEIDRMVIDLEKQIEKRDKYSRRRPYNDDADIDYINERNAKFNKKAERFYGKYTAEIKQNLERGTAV
inactive: nilotinib -0.023 | [1] 0 | dasatinib -0.036 | [2] 0.005 | [3] 0.003 | quisinostat -0.008 | tipifarnib 0.046 | [4] -0.016 | [5] 0.04 | [8] -0.106 | [6] -0.047 | vorinostat 0.092 | silmitasertib -0.059 | [7] -0.014 | entospletinib -0.059

SSU72 (UniProt Q9NP77)
Chain of UniProt Q9NP77 (Q9NP77 whole entry, looked up): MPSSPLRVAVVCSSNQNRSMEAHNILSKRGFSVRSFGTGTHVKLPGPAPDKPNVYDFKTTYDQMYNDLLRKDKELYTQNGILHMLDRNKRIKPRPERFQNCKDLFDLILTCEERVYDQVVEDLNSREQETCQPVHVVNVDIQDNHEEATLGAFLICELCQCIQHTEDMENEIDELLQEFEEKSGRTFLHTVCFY
inactive: nilotinib 0.031 | [1] -0.007 | dasatinib -0.008 | [2] -0.028 | [3] 0.037 | quisinostat -0.002 | tipifarnib 0.02 | [4] -0.021 | [5] -0.013 | [8] 0.041 | [6] 0.015 | vorinostat 0.112 | silmitasertib -0.026 | [7] -0.021 | entospletinib -0.014

SMAD9 (UniProt O15198)
Chain of UniProt O15198 (O15198 whole entry, looked up): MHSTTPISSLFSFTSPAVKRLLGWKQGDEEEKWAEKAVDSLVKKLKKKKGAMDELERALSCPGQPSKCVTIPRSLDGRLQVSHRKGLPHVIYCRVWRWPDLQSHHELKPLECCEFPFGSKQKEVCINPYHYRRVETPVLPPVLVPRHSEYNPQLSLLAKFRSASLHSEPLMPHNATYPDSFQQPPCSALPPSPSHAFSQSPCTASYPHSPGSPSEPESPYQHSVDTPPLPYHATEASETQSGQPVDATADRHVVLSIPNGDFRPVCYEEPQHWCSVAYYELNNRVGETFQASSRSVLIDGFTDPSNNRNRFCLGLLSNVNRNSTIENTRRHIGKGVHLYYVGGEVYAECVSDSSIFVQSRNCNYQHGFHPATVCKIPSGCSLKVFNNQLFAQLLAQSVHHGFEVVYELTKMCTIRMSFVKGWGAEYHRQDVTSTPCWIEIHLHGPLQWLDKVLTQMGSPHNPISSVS
inactive: nilotinib 0.066 | [1] 0.054 | dasatinib 0.062 | [2] -0.028 | [3] -0.038 | quisinostat -0.036 | tipifarnib -0.021 | [4] 0.016 | [5] 0.02 | [8] -0.065 | [6] 0.007 | silmitasertib 0.023 | [7] -0.012 | entospletinib 0.017
active: vorinostat -0.436

TAF11 (UniProt Q15544)
inactive: nilotinib 0.05 | [1] -0.049 | dasatinib -0.142 | [2] -0.034 | [3] -0.051 | quisinostat -0.085 | tipifarnib 0.057 | [4] 0.046 | [5] -0.03 | [6] -0.005 | [7] 0.05 | entospletinib -0.073

STAU1 (UniProt O95793)
inactive: nilotinib -0.008 | [1] -0.024 | dasatinib -0.004 | [2] -0.002 | [3] 0.007 | quisinostat 0.003 | tipifarnib -0.009 | [4] 0.037 | [5] 0.001 | [8] 0.005 | [6] 0.045 | vorinostat -0.035 | silmitasertib 0.017 | [7] -0.009 | entospletinib 0.009

STAR (UniProt P49675)
inactive: nilotinib 0.037 | [1] -0.092 | dasatinib 0.046 | [2] -0.019 | [3] 0.011 | quisinostat -0.041 | tipifarnib 0.203 | [4] -0.135 | [8] -0.146 | [6] 0.002 | vorinostat -0.044 | silmitasertib -0.028 | [7] -0.031 | entospletinib -0.103

SKP2 (UniProt Q13309)
inactive: nilotinib 0.047 | [1] -0.044 | dasatinib -0.004 | [2] 0.003 | [3] 0.045 | quisinostat -0.193 | tipifarnib -0.035 | [4] 0.295 | [5] -0.015 | [8] -0.044 | [6] -0.07 | vorinostat -0.203 | silmitasertib 0.012 | [7] 0.009 | entospletinib -0.103

SLC39A13 (UniProt Q96H72)
inactive: [8] -0.018 | vorinostat -0.064 | silmitasertib -0.092

SIN3B (UniProt O75182)
inactive: [1] -0.15 | [2] 0.839 | quisinostat -0.079 | tipifarnib 0.086 | [4] 0.077 | [6] 0.195 | [7] 0.559 | entospletinib -0.089
active: nilotinib 1.42

STN1 (UniProt Q9H668)
inactive: nilotinib -0.149 | [1] -0.071 | [2] 0.034 | quisinostat -0.104 | tipifarnib 0.005 | [4] 0.156 | [5] 0.032 | [8] 0.02 | [6] -0.03 | vorinostat -0.2 | silmitasertib -0.111 | [7] 0.126 | entospletinib 0.049

STK17A (UniProt Q9UEE5)
inactive: nilotinib 0.076 | [1] 0.188 | [2] 0.249 | tipifarnib -0.387

SLC30A6 isoform 2 (UniProt Q6NXT4)
Chain of UniProt Q6NXT4 (Q6NXT4 whole entry, looked up): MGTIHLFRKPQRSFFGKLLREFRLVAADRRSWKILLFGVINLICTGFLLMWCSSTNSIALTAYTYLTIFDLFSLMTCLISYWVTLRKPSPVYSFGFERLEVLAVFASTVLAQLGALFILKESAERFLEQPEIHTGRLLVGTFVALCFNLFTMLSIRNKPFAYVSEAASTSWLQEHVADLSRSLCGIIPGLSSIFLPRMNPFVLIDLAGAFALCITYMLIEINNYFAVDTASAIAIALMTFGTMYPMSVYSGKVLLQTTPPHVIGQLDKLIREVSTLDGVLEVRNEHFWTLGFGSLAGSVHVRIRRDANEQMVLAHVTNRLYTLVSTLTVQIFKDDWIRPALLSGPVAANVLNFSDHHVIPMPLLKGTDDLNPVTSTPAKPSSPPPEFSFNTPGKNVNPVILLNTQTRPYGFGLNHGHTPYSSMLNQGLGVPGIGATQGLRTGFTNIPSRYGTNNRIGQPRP
inactive: nilotinib -0.029 | [1] 0.118 | [2] -0.067 | quisinostat -0.048 | tipifarnib -0.071 | [4] 0.093 | [5] 0.012 | [8] -0.096 | [6] 0.014 | vorinostat 0.11 | silmitasertib 0.01 | [7] 0.001 | entospletinib 0.064

SH3BP2 isoform 4 (UniProt P78314)
inactive: dasatinib -0.027 | [3] -0.107 | quisinostat -0.111 | [4] 0.019 | [5] 0.141 | [8] 0.048 | [6] 0.08 | vorinostat -0.27 | silmitasertib 0.092 | [7] -0.017

SNAP23 isoform 2 (UniProt O00161)
Chain of UniProt O00161 (O00161 whole entry, looked up): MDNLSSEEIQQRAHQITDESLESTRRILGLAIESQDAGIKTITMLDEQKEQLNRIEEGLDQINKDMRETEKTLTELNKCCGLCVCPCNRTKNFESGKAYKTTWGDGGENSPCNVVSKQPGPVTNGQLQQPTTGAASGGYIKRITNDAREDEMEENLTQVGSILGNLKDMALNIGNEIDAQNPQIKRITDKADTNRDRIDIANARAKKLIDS
inactive: nilotinib 0.011 | [1] -0.041 | [2] -0.054 | tipifarnib -0.016 | [5] 0.046 | [8] -0.116 | [6] 0.146 | silmitasertib -0.028 | entospletinib -0.329
active: vorinostat -0.85

STK38L (UniProt Q9Y2H1)
Chain of UniProt Q9Y2H1 (Q9Y2H1 whole entry, looked up): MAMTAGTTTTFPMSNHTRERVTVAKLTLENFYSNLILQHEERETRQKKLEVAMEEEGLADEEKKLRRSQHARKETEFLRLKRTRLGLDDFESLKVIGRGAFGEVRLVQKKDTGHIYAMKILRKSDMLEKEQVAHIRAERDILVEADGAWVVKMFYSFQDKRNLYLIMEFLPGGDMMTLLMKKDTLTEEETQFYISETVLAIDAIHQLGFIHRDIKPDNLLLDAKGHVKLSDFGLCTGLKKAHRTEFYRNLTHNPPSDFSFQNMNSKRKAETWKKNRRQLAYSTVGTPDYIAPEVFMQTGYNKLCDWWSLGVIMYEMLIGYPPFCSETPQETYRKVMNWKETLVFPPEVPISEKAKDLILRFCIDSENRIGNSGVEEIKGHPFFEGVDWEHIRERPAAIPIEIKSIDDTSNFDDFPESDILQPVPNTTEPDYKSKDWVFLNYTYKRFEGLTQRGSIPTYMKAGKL
active: [1] 0.68 | [4] 0.552
inactive: nilotinib -0.08 | dasatinib -0.002 | [2] -0.009 | [3] 0.102 | quisinostat -0.122 | tipifarnib 0.04 | [8] -0.046 | vorinostat -0.162 | silmitasertib 0.184 | [7] 0.022 | entospletinib 0.043

SPA17 (UniProt Q15506)
Chain of UniProt Q15506 (Q15506 whole entry, looked up): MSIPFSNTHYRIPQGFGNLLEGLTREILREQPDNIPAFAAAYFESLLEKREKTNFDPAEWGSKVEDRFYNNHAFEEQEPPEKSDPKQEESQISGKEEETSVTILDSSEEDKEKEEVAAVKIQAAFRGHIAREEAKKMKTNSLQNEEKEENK
inactive: dasatinib -0.065 | [3] -0.041 | quisinostat 0.003 | [4] -0.015 | [5] 0.042 | [6] 0.049 | [7] 0.022 | entospletinib -0.025

SNUPN (UniProt O95149)
inactive: nilotinib -0.007 | [1] -0.013 | [2] 0.005 | quisinostat 0.128 | tipifarnib -0.015 | [4] 0.042 | [5] -0.115 | [6] -0.076 | vorinostat -0.037 | silmitasertib 0.142 | [7] -0.043 | entospletinib -0.066
active: [8] -0.482

STK3 isoform 2 (UniProt Q13188)
inactive: nilotinib 0.015 | [1] 0.274 | dasatinib 0.132 | [2] 0.179 | [3] 0.276 | quisinostat -0.077 | tipifarnib -0.014 | [5] 0.108 | [8] -0.01 | [6] 0.034 | vorinostat -0.05 | silmitasertib 0.022 | [7] 0.025 | entospletinib -0.003

SHB (UniProt Q15464)
active: vorinostat -0.356
inactive: dasatinib 0.05 | [3] 0.004 | quisinostat 0.072 | [4] -0.026 | [5] -0.02 | [8] -0.01 | silmitasertib 0.117 | [7] 0.044

SPAG1 (UniProt Q07617)
Chain of UniProt Q07617 (Q07617 whole entry, looked up): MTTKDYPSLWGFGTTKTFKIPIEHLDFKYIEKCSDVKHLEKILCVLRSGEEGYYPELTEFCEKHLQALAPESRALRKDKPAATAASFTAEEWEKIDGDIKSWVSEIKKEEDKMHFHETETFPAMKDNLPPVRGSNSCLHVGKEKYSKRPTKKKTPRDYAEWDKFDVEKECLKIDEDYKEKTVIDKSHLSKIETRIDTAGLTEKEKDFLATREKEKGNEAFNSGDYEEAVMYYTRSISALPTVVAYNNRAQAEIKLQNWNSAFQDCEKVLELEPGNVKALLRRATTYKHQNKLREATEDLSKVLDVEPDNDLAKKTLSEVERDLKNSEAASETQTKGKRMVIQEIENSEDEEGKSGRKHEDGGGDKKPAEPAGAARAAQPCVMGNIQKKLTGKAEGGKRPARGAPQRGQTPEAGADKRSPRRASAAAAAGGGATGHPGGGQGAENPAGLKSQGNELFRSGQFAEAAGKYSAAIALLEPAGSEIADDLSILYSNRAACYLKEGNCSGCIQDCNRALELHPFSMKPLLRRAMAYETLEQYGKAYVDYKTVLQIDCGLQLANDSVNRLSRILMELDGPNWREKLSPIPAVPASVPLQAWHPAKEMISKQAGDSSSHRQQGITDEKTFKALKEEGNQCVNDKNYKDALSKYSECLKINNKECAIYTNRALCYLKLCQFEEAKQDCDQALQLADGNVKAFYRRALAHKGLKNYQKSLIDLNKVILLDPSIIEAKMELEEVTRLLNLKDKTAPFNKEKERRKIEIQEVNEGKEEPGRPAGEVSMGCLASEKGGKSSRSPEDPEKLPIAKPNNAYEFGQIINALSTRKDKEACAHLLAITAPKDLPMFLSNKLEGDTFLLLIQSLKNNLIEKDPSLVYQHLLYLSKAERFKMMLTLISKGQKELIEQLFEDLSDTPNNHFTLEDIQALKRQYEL
inactive: quisinostat -0.037 | [4] 0.007 | [5] 0.164 | [6] 0.227 | [7] -0.061

SLC35A3 isoform 2 (UniProt Q9Y2D2)
Chain of UniProt Q9Y2D2 (Q9Y2D2 whole entry, looked up): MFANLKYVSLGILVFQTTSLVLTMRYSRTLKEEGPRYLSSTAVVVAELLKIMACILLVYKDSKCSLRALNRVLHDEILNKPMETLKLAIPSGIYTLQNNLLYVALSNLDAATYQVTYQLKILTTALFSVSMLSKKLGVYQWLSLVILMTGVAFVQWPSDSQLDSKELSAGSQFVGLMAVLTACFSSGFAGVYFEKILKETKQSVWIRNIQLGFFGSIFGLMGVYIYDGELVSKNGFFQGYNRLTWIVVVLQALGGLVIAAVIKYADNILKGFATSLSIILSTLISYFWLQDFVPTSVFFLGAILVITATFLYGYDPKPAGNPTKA
inactive: nilotinib 0.02 | [1] -0.001 | [2] -0.049 | quisinostat -0.241 | tipifarnib 0.069 | [4] 0 | [5] 0.019 | [8] 0.056 | [6] -0.022 | vorinostat 0.091 | silmitasertib -0.07 | [7] 0.019 | entospletinib 0
